DT40 TDP1 CPT – growth inhibition of DT40 Tdp1-/-;hTDP1 cells with camptothecin (screen for TDP1 inhibitors). Potency, µM (titrated, usually from 46.2 µM), for inactives: at the highest dose activity change, negative = growth inhibition, actives largely listed as inhibitors. AID 686979. 420,000 tested, 12% active. chicken DT40 Tdp1-/-;hTDP1 cells + 20 nM CPT, ATP luminescence, 48 h; further: potency means the concentration at half of the fitted maximal effect; nearly all actives have a fitted effect of over 55% in size
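Chicken DT40 Tdp1-/- cells stably complemented with human TDP1 were seeded at 400 cells/well in medium containing 20 nM camptothecin, exposed to pin-transferred compounds, and grown at 37 °C for at least 48 hr. Viability was read as ATP luminescence.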
IL-1B inflam inh – inhibitors of inflammasome signaling (IL-1 beta secretion) | THP-1 LPS/ATP IL-1B secretion, AlphaLISA, 16 h; hits give low values | activity change, % at 57.5 µM | 360,000 tested, 4.7% active | AID 743279; in the data active means activity change below about -50%; inconclusive means mostly about -30% to -49%
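Secreted IL-1B measured by AlphaLISA bead assay after 16 h compound exposure of THP-1 cells; compounds (final up to 57.5 uM) added 1 h before LPS (250 ng/mL) and ATP (1.25 mM) stimulation; lower signal means less secretion.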
HT1080-NT tox – kills 2HG-producing HT-1080-NT fibrosarcoma cells. HT-1080-NT fibrosarcoma viability, CellTiter-Glo ATP luminescence, 48 h. Potency, µM (top dose mostly 46.1 µM), for inactives: top-dose activity, negative = less viability, most hits filed as cytotoxic. 360,000 tested, 1.6% active. AID 686970;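 further: NT is the 2HG producing partner of a matched IDH1 knockdown line; potency means the concentration at half of the fitted maximal effect; 0% = DMSO-treated cells and -100% = media-only wells without cells; nearly all actives have a fitted effect of over 55% in size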
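Read-out is CellTiter-Glo luminescence after 10 minutes at room temperature, following 48 hours' compound treatment of HT-1080-NT cells (750 cells/well, RPMI, 5% FBS, 37 degrees C).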
ALOX12 inh – ALOX12 (human) lipoxygenase inhibition; Potency, µM (series often up to 108 µM), for inactives: at the top dose activity change, negative = inhibition, actives largely listed as inhibitors; 580,000 tested, 1.1% active; P18054; AID 1671190; purified 12hLO, xylenol orange hydroperoxide absorbance; further: potency means the concentration at half of the fitted maximal effect
Target sequence (P18054 whole entry, looked up): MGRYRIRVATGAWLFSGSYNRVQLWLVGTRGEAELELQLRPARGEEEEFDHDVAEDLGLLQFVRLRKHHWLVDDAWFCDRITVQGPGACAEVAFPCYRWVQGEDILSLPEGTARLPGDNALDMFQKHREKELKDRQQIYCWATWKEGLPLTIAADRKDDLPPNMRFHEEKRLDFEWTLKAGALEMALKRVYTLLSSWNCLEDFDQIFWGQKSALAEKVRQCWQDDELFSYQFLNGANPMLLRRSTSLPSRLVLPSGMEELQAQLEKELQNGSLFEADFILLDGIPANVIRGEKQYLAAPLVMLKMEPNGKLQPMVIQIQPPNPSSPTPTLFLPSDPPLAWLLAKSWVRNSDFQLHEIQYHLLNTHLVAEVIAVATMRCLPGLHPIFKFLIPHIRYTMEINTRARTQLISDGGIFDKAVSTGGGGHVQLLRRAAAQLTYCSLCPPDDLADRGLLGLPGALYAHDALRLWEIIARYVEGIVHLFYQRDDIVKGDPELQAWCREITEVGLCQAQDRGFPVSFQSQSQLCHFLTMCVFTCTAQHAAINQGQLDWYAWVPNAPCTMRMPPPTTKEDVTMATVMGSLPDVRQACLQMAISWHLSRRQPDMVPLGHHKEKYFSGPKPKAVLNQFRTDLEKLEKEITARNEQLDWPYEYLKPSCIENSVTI
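Purified human 12hLO (150 nM final) in 25 mM Hepes, 0.01% Triton X-100, pH 7.0 was preincubated 15 min at room temperature with compound. Then 40 uM arachidonic acid was added, 30 min. Hydroperoxide was read by Fe-XO absorbance ratio 573/405 nm.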
HT1080 IDH1KD tx – HT-1080 IDH1 knockdown cell toxicity (counter line); 360,000 tested, 2% active; HT-1080 IDH1 knockdown viability, ATP luminescence, 48 h; AID 686971; Potency, µM (series often up to 46.1 µM), for the others: at the highest dose activity, negative = toxicity, actives largely listed as cytotoxic;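 further: potency means the concentration at half of the fitted maximal effect; 0% = DMSO wells and -100% = cell-free medium wells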
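After a 2 h attachment period, IDH1KD HT-1080 cells took pin-transferred compound for 48 h at 37 °C; ATP-based luminescence after 10 min room-temperature reagent incubation reported viability.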
DT40 TDP1 no CPT – qHTS for Inhibitors of human tyrosyl-DNA phosphodiesterase 1 (TDP1): qHTS in cells in absence of CPT; DT40 Tdp1-/- hTDP1 cells, no CPT, ATP luminescence, 48 h; Potency, µM (top dose mostly 46.2 µM), for the others: top-dose activity change, negative = growth inhibition, most hits filed as inhibitors; 420,000 tested, 15% active; AID 686978, 2013; further: potency means the concentration at half of the fitted maximal effect; nearly all actives have a fitted effect of over 55% in size
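A cellular qHTS used chicken DT40 cells lacking endogenous Tdp1 but carrying stably transfected human TDP1. Compounds were applied without camptothecin, and cell growth kinetics were judged by ATP-dependent luminescence after ≥48 hr.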
Numbers without * were called inactive; ? = inconclusive; . = no result shown; [ ] = another dose, or the depositor's remark. The entries come from a sample that favours hits as a whole. Unless noted, the call rests on the fitted dose curve; in most records, active means well fitted curve in the direction sought with a large enough effect; inconclusive means small, poorly fitted or top-dose-only effect, or another doubt; inactive means no such curve, though single readings can be large; an effect the other way counts as inactive or inconclusive. Unless noted, on the % scale 0 is the no-effect control and ±100 the full control effect.

SMILES	DT40 TDP1 CPT	IL-1B inflam inh	HT1080-NT tox	ALOX12 inh	HT1080 IDH1KD tx	DT40 TDP1 no CPT
COCC(=O)N[C@H]1CCN(C(=O)COC)[C@H](C(=O)N[C@H](Cc2ccccc2)C(N)=O)C1	.	.	.	15.4%[176 µM]	.	.
O=S(=O)(Cc1ccc(Cl)cc1)NCc1ccc2c(c1)OCO2	-13.6%	6.9	-4.9%	?	-8.5%	-12.7%
CCOC(=O)c1cccc(NC(=O)CCn2cccc2)c1	-11.1%	-14.9	2.4%	0.0%	-1.6%	-26.1%
COc1ccc(S(=O)(=O)N2CCCc3ccccc32)cc1OC	?	52.6	-20.7%	-5.7%	?	-16.0%
Cc1ccc(CNC(=O)Cn2c(C)ccc(NS(=O)(=O)c3ccccc3)c2=O)cc1	.	.	.	5.2%	.	.
COc1ccccc1Oc1nc2ccccn2c(=O)c1/C=C(\C#N)C(=O)Nc1c(C)n(C)n(-c2ccccc2)c1=O	4.3%	.	3.1%	-7.0%	-14.7%	-16.7%
O=[N+]([O-])c1ccccc1/C=C/c1ccc2ccccc2n1	-39.8%	-78.9*	?	-2.4%	-21.4%	?
Cc1ccc(NC(=O)Cn2sc3nc(C)cc(C)c3c2=O)c(Cl)c1	2.91µM*	14.1	-9.1%	2µM*	?	2.91µM*
Cc1cccc(CNC(=O)CCCN2C(=O)COc3ccc(C)cc32)c1	14.6µM*	.	.	-10.8%	.	?
O=C(Cc1cccs1)Nc1nc(-c2ccc(F)cc2F)cs1	10.3µM*	-69.5*	-14.6%	-10.0%	?	?
C=CC[C@@H](CC(=O)N[C@H](CO)Cc1ccccc1)C(=O)N[C@H](COC(=O)[C@@H](CC=C)CC(=O)OC(C)(C)C)Cc1ccccc1	?	-52.0*	-18.1%	-10.2%	-22.3%	?
COc1ccc(Cn2nnnc2CN(Cc2cc3ccc(C)cc3[nH]c2=O)C2CCCC2)cc1	9.2µM*	-24.6	?	-13.6%	?	13µM*
CC(C)n1ncc2c(C(=O)Nc3ccccc3)c3c(nc21)CCC3	.	.	.	-1.2%	.	.
COc1ccccc1CCn1cnc(-c2ccc(Br)cc2)c1C(C)C	14.6µM*	0.0	23.1µM*	?	23.1µM*	18.4µM*
COc1ccc(NC(=O)CCOc2cc(C)ccc2C)cc1Cl	.	.	.	-23.0%	.	.
Clc1ccc(CN2CCCCCCC2)cc1	-17.6%	-20.3	17.9%	?	8.4%	-25.5%
Cc1cccc(-c2nnn3c2nc(NCCc2ccc(S(N)(=O)=O)cc2)c2cc(Cl)ccc23)c1	9.2µM*	.	.	-34.9%	.	5.8µM*
Cc1nnc(-c2ccc(Oc3ccc(Br)cc3)c([N+](=O)[O-])c2)o1	?	13.3	-7.8%	-0.4%	-0.2%	13µM*
Cc1cc(OCC(O)CN2CCN(c3ccccn3)CC2)cc(C)c1Cl (stereo unspecified)	?	-69.0*	16.4µM*	?	?	?
CC(C)(C)c1ccc(OCCCNC2CCCC2)cc1	?	-66.6*	?	?	?	29.1µM*
O=C(CCc1nc2ccccc2c(=O)[nH]1)N1CCN(c2ccccc2Cl)CC1	20.6µM*	-4.1	6.2%	208.9%	-0.5%	16.4µM*
CC1CCCN(C(=S)Nc2ccc(Nc3ccccc3)cc2)C1 (stereo unspecified)	10.3µM*	-85.7*	-24.3%	?	-11.9%	9.2µM*
CCCNC(=O)C1(C)CCCN(Cc2cc3ccccc3o2)C1 (stereo unspecified)	16.4µM*	1.9	3.4%	6.0%	-2.5%	23.1µM*
CN(C)C1(Cc2cc(COc3ccccc3)on2)COC1	.	.	.	-9.2%[176 µM]	.	.
O=C1CC(=Nc2ccc([N+](=O)[O-])cc2)NN1c1c(Cl)cc(Cl)cc1Cl	?	-73.8*	-14.5%	31.6µM*	-14.7%	25.9µM*
SMILES	DT40 TDP1 CPT	IL-1B inflam inh	HT1080-NT tox	ALOX12 inh	HT1080 IDH1KD tx	DT40 TDP1 no CPT
CN(C)C1(CNCc2csc(-c3ncccn3)n2)CCCC1	.	.	.	17.9%	.	.
Cc1cc2oc(=O)cc(CN3CCN(CCO)CC3)c2cc1O	.	.	.	8.0%	.	.
COc1cc(NC(=O)c2cccc(Cl)c2)ccc1NC(=O)c1cccs1	?	.	9.6%	6.9%	-2.6%	18.4µM*
O=C(Nc1ccccc1)NN(C(=O)CCl)c1ccccc1	3.26µM*	-96.1*	7.31µM*	-7.6%	4.61µM*	3.26µM*
COc1ccc(NC(=S)N2CCN(CCO)CC2)c(OC)c1	.	.	.	-4.7%	.	.
O=Cc1ccc([B-](F)(F)F)o1	.	.	.	0.0%	.	.
COc1ccc(C2C(c3ccccc3)=C(O)C(=O)N2CCc2ccccc2)cc1OC (stereo unspecified)	.	.	.	-26.6%	.	.
N/C(=N\OC(=O)CC(c1ccccc1)c1ccccc1)c1cccnc1	11.6µM*	?	?	-2.6%	?	?
Cc1cc(C)n(-c2nc3ccccc3nc2N2CCN(C(=O)c3ccccc3F)CC2)n1	.	.	.	-4.7%	.	.
CC1(C)Cc2c(cnn2-c2ccc(F)cc2)C(NC(=O)c2ccoc2)C1 (stereo unspecified)	-24.7%	3.2	2.7%	-13.4%	14.4%	0.2%
O=C(NCc1ccco1)c1ccc(Br)s1	-15.1%	-9.1	-1.9%	-11.0%	1.3%	-16.8%
CCOC(=O)/C(C#N)=C/c1ccccc1OCc1ccc(Cl)cc1	.	.	.	24.3%	.	.
CCc1nc2c(OCC(=O)c3ccc(Cl)cc3Cl)cccn2c1N(C)C(=O)c1cccs1	16.4µM*	?	?	?	?	18.4µM*
CCNC(=O)COC(=O)c1cc(S(=O)(=O)N2CCCc3ccccc32)ccc1Cl	-15.7%	-94.4*	6.1%	-25.9%	10.4%	-5.8%
S=C(NCCc1ccccc1)NC1CCCc2ccccc21 (stereo unspecified)	.	.	.	14.1µM*	.	.
Cc1ccc(C(=O)NC(=S)NNC(=O)c2ccc([N+](=O)[O-])cc2)cc1	?	52.2	-9.9%	?	-4.3%	14.6µM*
